Results reported in paper PMC7862700, “An all-to-all approach to the identification of sequence-specific readers for epigenetic DNA modifications on cytosine”.

What was measured:
Assay in all cases: DAPPL (digital affinity profiling via proximity ligation, sequencing); 10 mM Tris-HCl pH 7.5, 50 mM NaCl, 1 mM DTT, 4% glycerol, room temperature, 30 min; GST-TFs on glutathione beads, 16-mer random dsDNA library, 0.1% formaldehyde crosslink after washing; high values mean tight binding
FLI1 = target: T1, FLI1 (Homo sapiens, UniProt Q01543 1-452); conditions: protein: recombinant; tags: N-terminal GST; dsDNA, one strand shown
T1 sequence: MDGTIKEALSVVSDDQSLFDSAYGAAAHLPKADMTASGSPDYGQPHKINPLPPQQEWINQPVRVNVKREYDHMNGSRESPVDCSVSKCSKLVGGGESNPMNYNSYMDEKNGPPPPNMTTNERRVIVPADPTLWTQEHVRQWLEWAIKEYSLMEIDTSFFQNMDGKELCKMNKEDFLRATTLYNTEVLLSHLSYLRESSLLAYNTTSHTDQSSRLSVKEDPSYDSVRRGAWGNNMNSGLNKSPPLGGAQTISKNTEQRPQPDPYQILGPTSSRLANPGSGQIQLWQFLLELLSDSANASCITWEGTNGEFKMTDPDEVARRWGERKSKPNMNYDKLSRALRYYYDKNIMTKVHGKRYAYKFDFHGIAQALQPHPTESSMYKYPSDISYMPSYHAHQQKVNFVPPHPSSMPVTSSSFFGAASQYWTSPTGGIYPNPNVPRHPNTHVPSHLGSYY
How it was run: (§1)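 Binding signal is given per hexamer as its read frequency for a factor divided by its frequency in the tag-only sample. GST-fused human transcription factors were expressed in yeast, captured on glutathione beads, barcoded with DNA and pooled with that sample, then incubated with 200 nmole of a 16-mer random double-stranded DNA library in Tris/NaCl/DTT/glycerol buffer for 30 min at room temperature. The pools were then washed, crosslinked, proximity-ligated, amplified by PCR and sequenced on an Illumina NextSeq500.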

ELK1 = target: T2, ELK1 (Homo sapiens, UniProt P19419 1-428); conditions: protein: recombinant; tags: N-terminal GST; dsDNA, one strand shown
T2 sequence: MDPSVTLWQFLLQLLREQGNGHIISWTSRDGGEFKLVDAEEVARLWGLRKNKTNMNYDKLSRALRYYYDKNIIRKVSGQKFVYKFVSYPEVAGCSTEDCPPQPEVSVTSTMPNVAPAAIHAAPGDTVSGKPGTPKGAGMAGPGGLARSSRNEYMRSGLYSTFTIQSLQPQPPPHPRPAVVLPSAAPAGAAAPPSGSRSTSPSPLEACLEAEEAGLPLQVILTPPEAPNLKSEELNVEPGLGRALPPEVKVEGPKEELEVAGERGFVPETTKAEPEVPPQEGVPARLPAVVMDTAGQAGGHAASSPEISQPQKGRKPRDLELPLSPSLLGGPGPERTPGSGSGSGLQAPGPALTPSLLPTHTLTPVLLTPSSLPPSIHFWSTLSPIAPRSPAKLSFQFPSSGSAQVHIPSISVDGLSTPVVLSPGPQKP
How it was run: as §1

GABPA = target: T3, GABPA (Homo sapiens, UniProt Q06546 1-454); conditions: protein: recombinant; tags: N-terminal GST; dsDNA, one strand shown
T3 sequence: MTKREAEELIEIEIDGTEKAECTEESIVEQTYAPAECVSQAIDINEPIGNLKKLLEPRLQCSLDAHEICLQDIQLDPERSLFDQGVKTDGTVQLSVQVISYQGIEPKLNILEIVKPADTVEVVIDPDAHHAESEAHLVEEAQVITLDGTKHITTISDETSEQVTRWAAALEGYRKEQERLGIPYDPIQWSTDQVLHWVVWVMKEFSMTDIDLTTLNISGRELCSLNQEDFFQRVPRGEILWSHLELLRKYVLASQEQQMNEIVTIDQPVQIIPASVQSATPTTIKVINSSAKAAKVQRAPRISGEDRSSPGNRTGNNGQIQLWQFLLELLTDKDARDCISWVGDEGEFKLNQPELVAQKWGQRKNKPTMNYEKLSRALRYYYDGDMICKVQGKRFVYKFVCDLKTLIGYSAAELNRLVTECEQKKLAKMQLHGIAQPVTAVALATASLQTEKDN
How it was run: as §1

ERG = target: T4, ERG (Homo sapiens, UniProt P11308 1-479); conditions: protein: recombinant; tags: N-terminal GST; dsDNA, one strand shown
T4 sequence: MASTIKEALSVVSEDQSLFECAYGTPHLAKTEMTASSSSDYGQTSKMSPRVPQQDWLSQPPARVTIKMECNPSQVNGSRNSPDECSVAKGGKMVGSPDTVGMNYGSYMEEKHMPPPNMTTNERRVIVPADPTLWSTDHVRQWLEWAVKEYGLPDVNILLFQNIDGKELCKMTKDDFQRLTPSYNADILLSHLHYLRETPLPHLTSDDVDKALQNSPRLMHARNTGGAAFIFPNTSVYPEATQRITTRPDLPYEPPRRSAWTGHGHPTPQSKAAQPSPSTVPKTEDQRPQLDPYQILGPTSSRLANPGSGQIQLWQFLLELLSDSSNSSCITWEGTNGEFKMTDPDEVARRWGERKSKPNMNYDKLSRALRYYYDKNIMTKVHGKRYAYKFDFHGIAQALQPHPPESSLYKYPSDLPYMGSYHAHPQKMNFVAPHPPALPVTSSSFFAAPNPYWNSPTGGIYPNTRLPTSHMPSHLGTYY
How it was run: as §1

EHF = target: T5, EHF (Homo sapiens, UniProt Q9NZC4 1-300); conditions: protein: recombinant; tags: N-terminal GST; dsDNA, one strand shown
T5 sequence: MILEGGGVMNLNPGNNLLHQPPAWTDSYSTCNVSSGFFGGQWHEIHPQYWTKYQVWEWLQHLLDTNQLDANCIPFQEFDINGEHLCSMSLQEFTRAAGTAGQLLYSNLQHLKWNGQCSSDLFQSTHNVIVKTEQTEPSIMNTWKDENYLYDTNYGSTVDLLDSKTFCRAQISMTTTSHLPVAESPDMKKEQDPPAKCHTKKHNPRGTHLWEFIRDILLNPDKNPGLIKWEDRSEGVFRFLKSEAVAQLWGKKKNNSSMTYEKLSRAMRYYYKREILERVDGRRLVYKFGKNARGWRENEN
How it was run: as §1

SPI1 = SPI1 (Homo sapiens, UniProt P17947 1-270); conditions: protein: recombinant; tags: N-terminal GST; dsDNA, one strand shown
How it was run: as §1

SPIB = SPIB (Homo sapiens, UniProt Q01892 1-262); conditions: protein: recombinant; tags: N-terminal GST; dsDNA, one strand shown
Sequence of SPIB (Q01892 whole entry): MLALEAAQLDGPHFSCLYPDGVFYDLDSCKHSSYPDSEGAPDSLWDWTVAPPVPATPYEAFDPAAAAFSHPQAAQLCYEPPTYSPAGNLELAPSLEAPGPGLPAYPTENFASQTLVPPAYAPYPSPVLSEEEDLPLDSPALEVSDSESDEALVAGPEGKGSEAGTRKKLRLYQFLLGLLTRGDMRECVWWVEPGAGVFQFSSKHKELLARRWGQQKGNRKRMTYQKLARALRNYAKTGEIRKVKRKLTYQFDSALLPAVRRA
How it was run: as §1

ELK3 = target: T6, ELK3 (Homo sapiens, UniProt P41970 1-407); conditions: protein: recombinant; tags: N-terminal GST; dsDNA, one strand shown
T6 sequence: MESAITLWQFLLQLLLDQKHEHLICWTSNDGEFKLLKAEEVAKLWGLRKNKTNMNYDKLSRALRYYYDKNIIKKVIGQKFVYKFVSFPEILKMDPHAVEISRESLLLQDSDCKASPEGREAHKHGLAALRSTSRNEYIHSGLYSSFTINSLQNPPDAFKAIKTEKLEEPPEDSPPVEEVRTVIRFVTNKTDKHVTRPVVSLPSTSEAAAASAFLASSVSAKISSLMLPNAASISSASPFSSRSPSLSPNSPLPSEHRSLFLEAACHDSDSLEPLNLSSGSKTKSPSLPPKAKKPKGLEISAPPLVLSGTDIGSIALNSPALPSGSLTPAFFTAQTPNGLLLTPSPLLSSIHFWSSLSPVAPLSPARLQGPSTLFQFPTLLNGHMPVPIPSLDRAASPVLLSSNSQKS
How it was run: as §1

FEV = target: T7, FEV (Homo sapiens, UniProt Q99581 1-238); conditions: protein: recombinant; tags: N-terminal GST; dsDNA, one strand shown
T7 sequence: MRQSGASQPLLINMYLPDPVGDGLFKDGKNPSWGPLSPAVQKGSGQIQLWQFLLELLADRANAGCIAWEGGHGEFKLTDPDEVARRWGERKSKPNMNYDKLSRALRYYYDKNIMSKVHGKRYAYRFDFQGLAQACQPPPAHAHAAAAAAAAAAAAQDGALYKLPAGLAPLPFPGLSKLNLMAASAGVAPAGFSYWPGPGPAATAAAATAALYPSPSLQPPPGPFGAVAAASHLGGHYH
How it was run: as §1

ETV5 = ETV5 (Homo sapiens, UniProt P41161 1-510); conditions: protein: recombinant; tags: N-terminal GST; dsDNA, one strand shown
Sequence of ETV5 (P41161 whole entry): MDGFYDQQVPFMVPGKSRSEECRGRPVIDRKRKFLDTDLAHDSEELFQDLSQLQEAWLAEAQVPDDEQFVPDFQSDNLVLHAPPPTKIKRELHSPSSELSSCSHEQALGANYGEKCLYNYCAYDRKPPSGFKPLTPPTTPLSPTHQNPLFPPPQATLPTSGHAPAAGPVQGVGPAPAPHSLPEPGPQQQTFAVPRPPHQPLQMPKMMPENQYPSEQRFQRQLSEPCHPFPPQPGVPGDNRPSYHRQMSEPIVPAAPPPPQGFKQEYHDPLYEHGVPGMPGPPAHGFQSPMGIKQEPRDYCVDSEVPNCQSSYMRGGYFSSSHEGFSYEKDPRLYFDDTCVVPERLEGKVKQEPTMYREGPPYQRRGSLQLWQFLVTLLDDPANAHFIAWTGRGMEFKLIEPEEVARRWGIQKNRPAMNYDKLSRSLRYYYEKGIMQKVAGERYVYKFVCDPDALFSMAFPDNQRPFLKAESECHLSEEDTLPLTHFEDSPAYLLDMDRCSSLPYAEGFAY
How it was run: as §1

HSF1 = HSF1 (Homo sapiens, UniProt Q00613 1-529); conditions: protein: recombinant; tags: N-terminal GST; chain copies: 3; dsDNA, one strand shown
Sequence of HSF1 (Q00613 whole entry): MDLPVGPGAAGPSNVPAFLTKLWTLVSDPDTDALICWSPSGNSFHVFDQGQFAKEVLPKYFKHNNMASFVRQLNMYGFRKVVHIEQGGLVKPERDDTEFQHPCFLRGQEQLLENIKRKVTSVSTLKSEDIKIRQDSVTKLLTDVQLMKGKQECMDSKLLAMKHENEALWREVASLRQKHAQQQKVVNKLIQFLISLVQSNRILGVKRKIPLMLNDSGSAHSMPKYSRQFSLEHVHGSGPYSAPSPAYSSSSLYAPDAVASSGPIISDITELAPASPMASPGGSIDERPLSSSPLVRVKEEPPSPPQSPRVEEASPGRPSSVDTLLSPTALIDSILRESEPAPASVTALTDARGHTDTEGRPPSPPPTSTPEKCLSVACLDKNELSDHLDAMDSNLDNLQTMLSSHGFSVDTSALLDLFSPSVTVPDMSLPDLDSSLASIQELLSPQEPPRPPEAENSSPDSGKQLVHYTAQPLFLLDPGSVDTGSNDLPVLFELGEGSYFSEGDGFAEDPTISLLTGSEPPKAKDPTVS
How it was run: as §1

SPIC = target: T8, SPIC (Homo sapiens, UniProt Q8N5J4 1-248); conditions: protein: recombinant; tags: N-terminal GST; dsDNA, one strand shown
T8 sequence: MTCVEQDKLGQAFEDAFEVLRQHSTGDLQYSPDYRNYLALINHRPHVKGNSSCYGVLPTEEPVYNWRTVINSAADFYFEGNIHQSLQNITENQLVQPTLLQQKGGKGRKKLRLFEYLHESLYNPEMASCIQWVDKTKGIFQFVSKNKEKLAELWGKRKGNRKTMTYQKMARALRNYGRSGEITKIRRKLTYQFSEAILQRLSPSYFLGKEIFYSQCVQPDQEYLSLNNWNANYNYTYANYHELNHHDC
How it was run: as §1

ELK4 = target: T9, ELK4 (Homo sapiens, UniProt P28324-2 1-405); conditions: protein: recombinant; tags: N-terminal GST; dsDNA, one strand shown
T9 sequence: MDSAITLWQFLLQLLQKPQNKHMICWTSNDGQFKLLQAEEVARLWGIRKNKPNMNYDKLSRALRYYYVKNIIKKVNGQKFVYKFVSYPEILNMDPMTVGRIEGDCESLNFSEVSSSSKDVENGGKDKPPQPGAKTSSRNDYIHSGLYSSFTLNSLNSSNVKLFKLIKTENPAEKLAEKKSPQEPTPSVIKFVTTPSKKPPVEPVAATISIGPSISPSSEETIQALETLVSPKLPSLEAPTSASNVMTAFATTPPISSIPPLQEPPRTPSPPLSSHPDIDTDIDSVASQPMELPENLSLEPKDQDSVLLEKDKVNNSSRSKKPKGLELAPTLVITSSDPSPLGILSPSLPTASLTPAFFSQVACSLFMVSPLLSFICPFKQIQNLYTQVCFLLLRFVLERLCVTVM
How it was run: as §1

ELF3 = target: T10, ELF3 (Homo sapiens, UniProt P78545 1-371); conditions: protein: recombinant; tags: N-terminal GST; dsDNA, one strand shown
T10 sequence: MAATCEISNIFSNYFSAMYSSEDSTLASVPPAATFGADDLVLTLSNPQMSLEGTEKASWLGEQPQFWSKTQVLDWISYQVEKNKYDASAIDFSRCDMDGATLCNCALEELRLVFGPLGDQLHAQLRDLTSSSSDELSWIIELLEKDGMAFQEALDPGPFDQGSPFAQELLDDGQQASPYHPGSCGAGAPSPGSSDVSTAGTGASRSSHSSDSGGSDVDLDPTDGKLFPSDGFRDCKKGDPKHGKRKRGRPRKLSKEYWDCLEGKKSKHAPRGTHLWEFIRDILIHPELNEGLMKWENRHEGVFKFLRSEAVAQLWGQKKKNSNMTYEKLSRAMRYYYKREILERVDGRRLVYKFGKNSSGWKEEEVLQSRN
How it was run: as §1

CRX = CRX (Homo sapiens, UniProt O43186 1-299); conditions: protein: recombinant; tags: N-terminal GST; dsDNA, one strand shown
Sequence of CRX (O43186 whole entry): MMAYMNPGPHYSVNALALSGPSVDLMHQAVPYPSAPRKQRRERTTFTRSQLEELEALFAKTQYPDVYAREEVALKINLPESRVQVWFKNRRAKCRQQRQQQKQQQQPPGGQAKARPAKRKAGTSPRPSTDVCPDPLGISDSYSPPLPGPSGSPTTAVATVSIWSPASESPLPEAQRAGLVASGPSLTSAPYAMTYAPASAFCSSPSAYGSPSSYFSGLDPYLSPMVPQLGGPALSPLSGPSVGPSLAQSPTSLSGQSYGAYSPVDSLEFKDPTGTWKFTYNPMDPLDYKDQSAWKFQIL
How it was run: as §1

ETV1 = ETV1 (Homo sapiens, UniProt P50549 1-477); conditions: protein: recombinant; tags: N-terminal GST; dsDNA, one strand shown
Sequence of ETV1 (P50549 whole entry): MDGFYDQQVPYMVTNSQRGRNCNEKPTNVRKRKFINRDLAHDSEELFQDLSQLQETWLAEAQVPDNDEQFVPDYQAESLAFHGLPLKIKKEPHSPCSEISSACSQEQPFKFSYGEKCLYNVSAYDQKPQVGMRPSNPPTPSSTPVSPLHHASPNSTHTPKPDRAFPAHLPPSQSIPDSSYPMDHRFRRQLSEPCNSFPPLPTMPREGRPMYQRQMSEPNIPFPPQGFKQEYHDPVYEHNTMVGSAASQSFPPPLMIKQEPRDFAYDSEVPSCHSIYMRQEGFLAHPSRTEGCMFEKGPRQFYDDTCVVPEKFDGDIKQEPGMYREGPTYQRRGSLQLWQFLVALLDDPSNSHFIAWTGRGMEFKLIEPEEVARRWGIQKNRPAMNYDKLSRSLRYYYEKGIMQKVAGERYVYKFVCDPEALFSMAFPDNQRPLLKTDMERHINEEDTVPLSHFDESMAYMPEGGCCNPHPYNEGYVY
How it was run: as §1

In the case of TGTTCG, the binding signal (FLI1) is reported as 1.19 fold enrichment (6-mer frequency, TF over GST control), the binding signal (ELK1) is reported as 1.1 fold enrichment (6-mer frequency, TF over GST control) and the binding signal (GABPA) is reported as 1.07 fold enrichment (6-mer frequency, TF over GST control). The binding signal (ERG) was 1.04 fold enrichment (6-mer frequency, TF over GST control), the binding signal (EHF) was 1.2 fold enrichment (6-mer frequency, TF over GST control) and the binding signal (SPI1) was 1.06 fold enrichment (6-mer frequency, TF over GST control). The binding signal (SPIB) was 1.09 fold enrichment (6-mer frequency, TF over GST control), the binding signal (ELK3) was 1.03 fold enrichment (6-mer frequency, TF over GST control) and the binding signal (FEV) was 1.01 fold enrichment (6-mer frequency, TF over GST control). For the same sequence, the binding signal (ETV5) was 1.06 fold enrichment (6-mer frequency, TF over GST control), the binding signal (HSF1) was 1.6 fold enrichment (6-mer frequency, TF over GST control) and the binding signal (SPIC) was 1.15 fold enrichment (6-mer frequency, TF over GST control). For the same sequence, the binding signal (ELK4) was 1.01 fold enrichment (6-mer frequency, TF over GST control), the binding signal (ELF3) was 1.17 fold enrichment (6-mer frequency, TF over GST control) and the binding signal (CRX) was 1.06 fold enrichment (6-mer frequency, TF over GST control). The binding signal (ETV1) was 1.05 fold enrichment (6-mer frequency, TF over GST control).
